Structures are written as SMILES. This is part of a sample that, as a whole, favours compounds with a hit. Of some 83,000 tested, about 20% had one in any assay.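 Values shown are percent growth following 48 h exposure of cells in 96-well plates to a single concentration of compound; below 10 was considered active.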 Values without a mark were called inactive. Calls of active or inactive are those of the source.

Test systems include NCI-H23 lung; NCI-H226 lung; NCI-H322M lung; HOP-62 NSCLC; NCI-H460 lung; HOP-92 NSCLC; NCI-H522 lung; A549/ATCC NSCLC; 786-0 renal; COLO 205 colon; DU-145 prostate; K-562 leukemia; MALME-3M melanoma; MDA-MB-231 breast; RXF 393 renal; SF-268 CNS; SF-295 CNS; SF-539 CNS; UACC-257 melanoma; M14 melanoma.
Assay in all cases: NCI-60 one-dose screen, 48 h (100 = growth as untreated, 0 = no growth, -100 = all killed)
Holding throughout (conditions): 10 µM unless noted

Regarding `CN(C[C@H]1Cc2c(cccc2N2CCN(Cc3ccccn3)CC2)CN1)[C@H]1CCCc2cccnc21`, the growth is 62.4% with NCI-H23 lung; 56.9% in the assay on NCI-H226 lung; 65.3% in the assay with NCI-H322M lung; 39.1% in the assay with HOP-62 NSCLC; 28.1% with NCI-H460 lung; 73.2% in the assay with HOP-92 NSCLC. For the same compound, the growth is 95.5% in the assay with NCI-H522 lung; 40.3% in the assay with A549/ATCC NSCLC; 68.5% in the assay on 786-0 renal; 69.6% in the assay on COLO 205 colon; 66.6% with DU-145 prostate; 9.95% (active) in the assay with K-562 leukemia. Moreover, the growth in the assay with MALME-3M melanoma is 88.3%; in the assay with MDA-MB-231 breast, 70.2%; in the assay on RXF 393 renal, 77.9%; in the assay with SF-268 CNS it was 63.8%; in the assay with SF-295 CNS, 43.4%; in the assay with SF-539 CNS, 83%. Besides, the values for the growth in the assay with UACC-257 melanoma and in the assay on M14 melanoma were 93.1% and 62.3%, respectively.

In the case of `CCCCCc1cc[n+](CC(=O)c2ccc([N+](=O)[O-])cc2)cc1`, the growth in the assay on NCI-H23 lung is 69.6%; in the assay on NCI-H226 lung, 96.5%; in the assay with NCI-H322M lung, 107%; in the assay on HOP-62 NSCLC it was 79.8%; in the assay with NCI-H460 lung, 49.6%; in the assay with HOP-92 NSCLC, 51.7%. Further, the growth in the assay on NCI-H522 lung was 45.7%; in the assay with A549/ATCC NSCLC it was 78.9%; with 786-0 renal, 96.5%; with COLO 205 colon, -5.18% (active); with DU-145 prostate, 79.2%; in the assay on K-562 leukemia, 34.7%. Besides, the growth in the assay with MALME-3M melanoma was 85.2%; in the assay on MDA-MB-231 breast it was 70%; with RXF 393 renal, 97.6%; in the assay on SF-268 CNS, 87.3%; with SF-295 CNS it was 95.2%; with SF-539 CNS, 96.9%. The growth with UACC-257 melanoma is 35.6%.

With `Oc1ccc(Cl)cc1-c1cc(-c2ccc(F)cc2)n[nH]1`, the growth was 53.5% with NCI-H23 lung; 92.7% with NCI-H226 lung; 68.1% in the assay on NCI-H322M lung; 62.5% with HOP-62 NSCLC; 42.5% with NCI-H460 lung; 64.6% with HOP-92 NSCLC. The growth with NCI-H522 lung is 60.9%; in the assay with A549/ATCC NSCLC, 62%; in the assay with 786-0 renal it was 85.6%; in the assay with COLO 205 colon it was 81.7%; with DU-145 prostate, 75.9%; with K-562 leukemia, 63.2%. Moreover, the growth is 77.8% in the assay on MALME-3M melanoma; 27.3% in the assay with MDA-MB-231 breast; 73.4% in the assay on RXF 393 renal; 63.6% in the assay on SF-268 CNS; 49.2% with SF-295 CNS; 90.1% in the assay on SF-539 CNS. For the same compound, the growth was 96.6% in the assay with UACC-257 melanoma and 76.6% in the assay on M14 melanoma.

As to `CCC(=O)Oc1ccc(/C(=C(/C)Cc2cccc(OC)c2)c2ccc(OCCN(C)C)cc2)cc1`, the growth was 94.2% with NCI-H23 lung; 111% in the assay with NCI-H226 lung; 94.5% in the assay with NCI-H322M lung; 108% with HOP-62 NSCLC; 90.1% in the assay with NCI-H460 lung; 67.2% with HOP-92 NSCLC. Besides, the growth with NCI-H522 lung is 87.6%; with A549/ATCC NSCLC, 97.7%; in the assay on 786-0 renal it was 79.7%; in the assay with COLO 205 colon it was 102%; in the assay on DU-145 prostate, 93.3%; in the assay on K-562 leukemia, -26.5% (active). In addition, the growth with MALME-3M melanoma was 100%; with MDA-MB-231 breast it was 88.2%; with RXF 393 renal, 88.6%; in the assay with SF-268 CNS, 86.3%; with SF-295 CNS, 99.2%; in the assay on SF-539 CNS, 90.3%. In addition, the growth was 118% in the assay on UACC-257 melanoma and 31.8% in the assay on M14 melanoma.

As to `O=C(Nc1ccc(Cl)c(Cl)c1)NS(=O)(=O)c1cnccc1Oc1ccc(F)cc1`, the growth was 39.3% in the assay on NCI-H23 lung; 74.9% with NCI-H226 lung; 89.2% with NCI-H322M lung; 80.6% in the assay with HOP-62 NSCLC; 44.6% in the assay on NCI-H460 lung; 52.7% with HOP-92 NSCLC. In addition, the growth with NCI-H522 lung was 20.2%; in the assay with A549/ATCC NSCLC, 28%; in the assay on 786-0 renal, 83.9%; in the assay with COLO 205 colon, 90.4%; in the assay on DU-145 prostate, 78.5%; in the assay with K-562 leukemia, 19.6%. The growth was 41.2% in the assay on MALME-3M melanoma; 93.9% in the assay on MDA-MB-231 breast; 38% with RXF 393 renal; 80.7% in the assay with SF-268 CNS; 13.7% with SF-295 CNS; 90.1% with SF-539 CNS. The growth with UACC-257 melanoma is -7.26% (active).

For `CCCCCCCCCCCCCCCCCCNC(=O)[C@H]1CSC(c2cccs2)N1` (some centres not stated), the growth in the assay with NCI-H23 lung was 18.9%; in the assay with NCI-H226 lung, -77.5% (active); in the assay with NCI-H322M lung it was 0.224% (active); with HOP-62 NSCLC it was -90.3% (active); in the assay with NCI-H460 lung, -78.4% (active); with HOP-92 NSCLC, 46.3%. Further, the growth was 38.6% in the assay with NCI-H522 lung; 8.15% (active) in the assay with A549/ATCC NSCLC; 3.69% (active) with 786-0 renal; 80.6% with COLO 205 colon; 53.3% in the assay with DU-145 prostate; -27.7% (active) with K-562 leukemia. The growth is -78.4% (active) with MALME-3M melanoma; -93.5% (active) in the assay with MDA-MB-231 breast; -90.9% (active) with RXF 393 renal; -65.7% (active) in the assay on SF-268 CNS; 66.5% in the assay with SF-295 CNS; -49.6% (active) with SF-539 CNS. Also, the growth is -17.7% (active) with UACC-257 melanoma and -84.8% (active) in the assay with M14 melanoma.

In the case of `COc1cc(/C=C/C(=O)c2c(C)nc3ccccc3c2C)ccc1OCCCCOc1cc2c(cc1OC)C(=O)N1CCC[C@H]1C=N2`, the growth with NCI-H23 lung was -34.9% (active); in the assay on NCI-H226 lung it was -80.9% (active); in the assay with NCI-H322M lung, -62.7% (active); in the assay with HOP-62 NSCLC, -49% (active); in the assay with NCI-H460 lung, -93.3% (active); in the assay on HOP-92 NSCLC, -49.1% (active). The growth in the assay on NCI-H522 lung is -32.2% (active); with A549/ATCC NSCLC, -52.6% (active); with 786-0 renal, -88.1% (active); with COLO 205 colon, -100% (active); with DU-145 prostate, -100% (active); in the assay on K-562 leukemia, -55.5% (active). Moreover, the growth in the assay on MALME-3M melanoma is -81.3% (active); in the assay on MDA-MB-231 breast, -65.9% (active); in the assay on RXF 393 renal, -92.6% (active); in the assay on SF-268 CNS, -35.6% (active); in the assay with SF-295 CNS it was -48.9% (active); in the assay with SF-539 CNS, -90.6% (active). In addition, the growth in the assay with UACC-257 melanoma was -88% (active).

Turning to `COc1ccc(C(=O)N2NC(=O)/C(=C/c3cn(-c4ccccc4)nc3-c3ccccc3)N=C2c2ccccc2)cc1`, the growth with NCI-H23 lung is 97.3%; with NCI-H226 lung, 102%; with NCI-H322M lung, 97.3%; in the assay with HOP-62 NSCLC, 115%; with NCI-H460 lung, 106%; in the assay with HOP-92 NSCLC, 100%. For the same compound, the growth in the assay on NCI-H522 lung is 95.9%; in the assay on A549/ATCC NSCLC it was 91.6%; in the assay on 786-0 renal, 93%; in the assay on COLO 205 colon it was 120%; with DU-145 prostate it was 108%; with K-562 leukemia, 105%. Also, the growth in the assay on MALME-3M melanoma was 105%; in the assay with MDA-MB-231 breast, 93.8%; in the assay with RXF 393 renal, 104%; in the assay on SF-268 CNS, 98.2%; with SF-295 CNS, 86.9%; in the assay on SF-539 CNS, 115%. The growth in the assay with UACC-257 melanoma was 95%; in the assay with M14 melanoma, 110%.
